tim10-1 inh: tim10-1 yeast growth inhibition; 330,000 tested, 2.2% active; inhibition, % at 20 µM; S. cerevisiae tim10-1 ts strain growth, BacTiter-Glo, 24 h; AID 463190;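 active = inhibition of at least 40%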;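 note: mutant grown at 25 °C; 0% = DMSO wells with yeast and 100% = wells holding no yeast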
PfHsp90 yeast 2: reduces growth (ATP signal) of yeast expressing P. falciparum Hsp90; S. cerevisiae expressing PfHsp90, BacTiter-Glo ATP, 48 h; yeast lacking PDR1 and PDR3 efflux regulators; inhibition, % at 9.4 µM; 310,000 tested, 0.32% active;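 active = every replicate shows inhibition above about 80%, whatever the replicate mean, limit read from the data; inconclusive = mean inhibition reaches the set limit but some replicate falls short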;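 note: 0% = DMSO neutral controls and 100% = 20 µM radicicol positive controls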
tim23-1 inh: growth inhibitors of tim23-1 mutant yeast. S. cerevisiae tim23-1 growth, BacTiter-Glo luminescence, 24 h. inhibition, % at 20 µM. AID 463212. 330,000 tested, 1.3% active;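 active = growth inhibition of the mutant yeast at or above 50%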;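 note: temperature-sensitive mutant grown at 25 °C; plate controls were DMSO-treated mutant yeast for no effect and medium wells lacking yeast for full effect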
SKKanGAS inh: SKKanGAS growth inhibition; S. pyogenes SKKanGAS, kanamycin growth, BacTiter-Glo, 6 h; inhibition, % at 7.5 µM; 300,000 tested, 1.3% active; AID 1662;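 active = mean replicate score, as percent of positive control median, at least 50; inconclusive = mean below 50 but one replicate at or above 50; inactive = mean and every replicate below 50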;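 note: strain carries kanamycin resistance gene driven by streptokinase promoter and grows in 40 µg/ml kanamycin; loss of luminescence reflects streptokinase promoter inhibition or plain growth inhibition; 0% = median of DMSO wells and 100% = positive control at its reference dose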
TIM10 inh: inhibits growth of TIM10 yeast strain | inhibition, % at 10 µM | 330,000 tested, 1.4% active | S. cerevisiae TIM10 strain growth, BacTiter-Glo luminescence, 24 h;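 active = inhibition of 40% or more at the single tested concentration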;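 note: wild-type TIM10 isogenic control strain grown at permissive 25 °C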
TIM10 conf: TIM10 yeast growth inhibition, confirmed | shares compounds with TIM10 inh | S. cerevisiae tim10 strain growth, BacTiter-Glo luminescence, 24 h | 4,600 tested, 63% active | inhibition, % at 10 µM;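 active = inhibition of yeast growth at or above a set limit in either of two replicates at 10 µM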;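 note: this counterscreen used the strain with wild-type TIM10; 0% = yeast with DMSO and 100% = medium wells lacking yeast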
* hit, by the source's call; u = inconclusive; x = not tested or not shown. Sampled rows, rich in hits. Any-hit rate of the full collection: about 4.4%.

SMILES	tim10-1 inh	PfHsp90 yeast 2	tim23-1 inh	SKKanGAS inh	TIM10 inh	TIM10 conf
O=C(CCCCC(=O)OCC1CCCO1)OCC1CCCO1 (stereo unspecified)	x	-6	x	x	x	x
O=C(c1ccccc1)[C@H]1[C@H](c2ccccc2)[C@@]2(N=C(c3ccccc3)OC2=O)C2c3ccccc3C=NN21 (stereo partly specified)	34	x	22	5	42*	25
CN(C)CCCNc1cc(O)c2ncccc2c1	10	-3	9	x	-3	x
Cc1nn(Cc2ccc(Cl)cc2)c(=O)n1N(C)c1ncc(C(F)(F)F)cc1Cl	40	-3	5	11	55*	-1
O=C(N/N=C/c1ccc(-c2cccc(C(F)(F)F)c2)o1)c1cccc(F)c1	5	15	27	-1	45*	39*
O=C(Nc1ccn(CCCNCc2ccc3c(c2)OCO3)c(=O)n1)OCc1ccccc1	x	6	x	x	x	x
CCC(Sc1nc(N)c(NC(=O)c2ccc(Br)o2)c(=O)[nH]1)C(=O)O (stereo unspecified)	-17	-16	-8	-3	10	x
CC(C)(C)c1cc(NC(=O)Nc2ccc(Cl)cc2Cl)no1	34	1	27	7	42*	43*
CCC(C)(C)C1CCC(=NNC(=S)Nc2cccnc2)CC1 (stereo unspecified)	33	-27	45	12	41*	45*
Fc1cccc(/C=N/n2c(C3CCCCC3)n[nH]c2=S)c1	26	-21	26	5	44*	37*
CN1CCOCCOc2ccccc2OCCOCC1	2	-5	12	0	58*	-2
COc1ccc(Oc2cn[nH]c2-c2ccc(O)cc2O)cc1	14	16	19	-1	10	x
COc1ccc([C@H]2CC(=O)C=C(c3cc(OC)ccc3OC)C2)cc1	8	-13	11	x	-14	x
CC(=O)/C(=C\N(C)C)Sc1ccc(Cl)cc1	-8	-25	-2	1	-4	x
CC(C)(O)c1[nH]c2ccc(C(F)(F)F)cc2c1C(C)(C)O	23	-7	23	8	13	x
COc1ccc(-c2oc3ccccc3c2C(=O)OCc2ccccc2)cc1	-1	-25	16	-9	1	x
CCCC(O)(c1ccc(CC)cc1)C(CN1CCOCC1)c1ccccc1 (stereo unspecified)	37	9	43	-1	19	x
[N-]=[N+]=NC[C@H](Cc1ccccc1)N1CC[C@@H](O)CCC1=O	-2	-14	8	-3	-7	x
Cc1cccc(NC(=S)N/N=C/c2cccn2Cc2ccc(F)cc2)c1	35	10	19	11	53*	49*
C=CCn1c(SCc2c(Cl)cccc2Cl)nnc1-c1cccnc1	39	-3	27	5	41*	17
CCCN(C(=O)c1cn(C)c(=O)c2ccccc12)c1ccccc1C	12	16	3	-1	2	x
c1ccc(Cc2nn3c(C4COc5ccccc5O4)nnc3s2)cc1 (stereo unspecified)	-19	-15	41	-4	10	x
CCc1ccccc1NC(=S)N(Cc1ccco1)C(C)c1cccs1 (stereo unspecified)	21	-3	32	2	81*	23
COc1ccc(/C(C)=N/NC(=S)NCCc2ccccc2)c(O)c1	28	14	27	u	43*	37*
Cc1ccc(C)c(Nc2cc(C)nc(-c3ccccc3O)n2)c1	26	7	50	8	39	x
CCN1C(=O)C(CC(=O)Nc2ccc(OC)cc2)N(CCc2ccc(F)cc2)C1=S (stereo unspecified)	38	12	42	12	42*	26
COc1ccc(C(=O)/C=C/c2ccccc2F)c(OC(=O)c2ccc([N+](=O)[O-])cc2)c1	38	-4	-1	-1	44*	41*
O=C(NC12CC3CC(CC(C3)C1)C2)N1CCN(S(=O)(=O)c2ccc(Cl)cc2)CC1	8	x	11	6	43*	4
CN(C(=S)Nc1ccc(SC(F)F)cc1)C(c1ccccc1)c1ccccc1	19	3	19	22	42*	40*

High-throughput results: PubChem, several laboratories
